“And” between values parts separate entries of the source, which are not always exact repeats. Equal values may be shown once. Out of some 5,500 compounds screened, about 2,000 (36%) were called active. Another 18% or so got no clear call; they are omitted. No stated cut-off is given here; in the data, active means normalized growth mostly below about 0.91 (no sharp cut-off); inconclusive means no clear call, values can overlap the other calls; inactive means mostly above about 0.92. The list shows a part of the results.
Test: chemical genetic growth profiling, strain panel (AID 1159580);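 further: tested at 20 µM; growth read once vehicle control cultures reached saturation at 30 °C; 1 = growth at the plate median or of vehicle wells; lower values mean less growth of the strain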
Conditions: growth OD

Measured: normalized growth

CCCNC(C)C(=O)Nc1ccccc1C (stereo unspecified)
inactive: S. cerevisiae deletion strains, locus YJR066W, strain TOR1, hits give low values 0.979 | S. cerevisiae deletion strains, locus YJR075W, strain HOC1, hits give low values 1.01 | S. cerevisiae deletion strains, locus YKL009W, strain mrt4, hits give low values 1 | S. cerevisiae deletion strains, locus YKL068W, hits give low values 0.99 | S. cerevisiae deletion strains, locus YKL085W, strain MDH1 (second series), hits give low values 1 | S. cerevisiae deletion strains, locus YKL085W, strain MDH1, hits give low values 1 | S. cerevisiae deletion strains, locus YKL160W, strain elf1, hits give low values 1.01 | S. cerevisiae deletion strains, locus YKL190W, strain CNB1, hits give low values 1 | S. cerevisiae deletion strains, locus YKR001C, strain vps1, hits give low values 1 | S. cerevisiae deletion strains, locus YKR026C, strain gcn3, hits give low values 1 | S. cerevisiae deletion strains, locus YKR091W, strain srl3, hits give low values 1 | S. cerevisiae deletion strains, locus YLL001W, strain dnm1, hits give low values 1.01 | S. cerevisiae deletion strains, locus YLL026W, hits give low values 1.01 | S. cerevisiae deletion strains, locus YLL041C, strain sdh2, hits give low values 0.997 | S. cerevisiae deletion strains, locus YLR027C, strain aat2, hits give low values 1.01 | S. cerevisiae deletion strains, locus YLR039C, strain RIC1, hits give low values 1.03 | S. cerevisiae deletion strains, locus YLR058C, strain SHM2, hits give low values 1.01 | S. cerevisiae deletion strains, locus YLR102C, strain apc9, hits give low values 0.989 | S. cerevisiae deletion strains, locus YLR113W, strain HOG1, hits give low values 1.09 | S. cerevisiae deletion strains, locus YLR221C, strain rsa3, hits give low values 0.988 | S. cerevisiae deletion strains, locus YLR258W, strain gsy2, hits give low values 0.999 | S. cerevisiae deletion strains, locus YLR262C, strain YPT6 (second series), hits give low values 1.02 | S. cerevisiae deletion strains, locus YLR262C, strain YPT6, hits give low values 1.07 | S. cerevisiae deletion strains, locus YLR268W, strain sec22, hits give low values 0.989 | S. cerevisiae deletion strains, locus YLR320W, strain mms22, hits give low values 1.01 | S. cerevisiae deletion strains, locus YLR330W, strain CHS5, hits give low values 1.01 | S. cerevisiae deletion strains, locus YLR342W, strain FKS1 (second series), hits give low values 0.996 | S. cerevisiae deletion strains, locus YLR342W, strain FKS1, hits give low values 1.01 | S. cerevisiae deletion strains, locus YLR357W, strain rsc2, hits give low values 0.981 | S. cerevisiae deletion strains, locus YLR370C, strain arc18, hits give low values 1.01 | S. cerevisiae deletion strains, locus YLR371W, strain rom2, hits give low values 0.983 | S. cerevisiae deletion strains, locus YLR384C, strain iki3, hits give low values 1.01 | S. cerevisiae deletion strains, locus YLR418C, strain cdc73, hits give low values 0.967 | S. cerevisiae deletion strains, locus YML016C, strain PPZ1, hits give low values 1.01 | S. cerevisiae deletion strains, locus YML032C, strain rad52, hits give low values 0.987 | S. cerevisiae deletion strains, locus YML120C, strain ndi1, hits give low values 1 | S. cerevisiae deletion strains, locus YML124C, strain tub3, hits give low values 0.989 | S. cerevisiae deletion strains, locus YMR058W, strain fet3, hits give low values 1 | S. cerevisiae deletion strains, locus YMR078C, strain ctf18, hits give low values 0.993 | S. cerevisiae deletion strains, locus YMR125W, strain sto1, hits give low values 1.02 | S. cerevisiae deletion strains, locus YMR129W, hits give low values 1 | S. cerevisiae deletion strains, locus YMR205C, strain PFK2, hits give low values 1 | S. cerevisiae deletion strains, locus YMR223W, strain ubp8, hits give low values 0.972 | S. cerevisiae deletion strains, locus YMR231W, strain pep5, hits give low values 1.01 | S. cerevisiae deletion strains, locus YMR263W, strain SAP30, hits give low values 1 | S. cerevisiae deletion strains, locus YMR307W, strain GAS1, hits give low values 0.949 | S. cerevisiae deletion strains, locus YNL067W, strain RPL9B, hits give low values 1.02 | S. cerevisiae deletion strains, locus YNL071W, strain lat1, hits give low values 1 | S. cerevisiae deletion strains, locus YNL153C, strain GIM3, hits give low values 0.963 | S. cerevisiae deletion strains, locus YNL175C, strain NOP13, hits give low values 1.01 | S. cerevisiae deletion strains, locus YNL183C, strain NPR1, hits give low values 1 | S. cerevisiae deletion strains, locus YNL197C, strain WHI3, hits give low values 1.04 | S. cerevisiae deletion strains, locus YNL209W, strain ssb2, hits give low values 1 | S. cerevisiae deletion strains, locus YNL224C, strain SQS1, hits give low values 0.989 | S. cerevisiae deletion strains, locus YNL233W, strain BNI4, hits give low values 1.03 | S. cerevisiae deletion strains, locus YNL248C, strain rpa49, hits give low values 1.01 | S. cerevisiae deletion strains, locus YNL250W, strain rad50, hits give low values 0.983 | S. cerevisiae deletion strains, locus YNL271C, strain bni1, hits give low values 0.996 | S. cerevisiae deletion strains, locus YNL298W, strain CLA4, hits give low values 0.985 | S. cerevisiae deletion strains, locus YNL307C, strain MCK1, hits give low values 0.998 | S. cerevisiae deletion strains, locus YNL322C, strain KRE1 (second series), hits give low values 1 | S. cerevisiae deletion strains, locus YNL322C, strain KRE1, hits give low values 1 and 1.02 | S. cerevisiae deletion strains, locus YNR049C, strain mso1, hits give low values 1.01 | S. cerevisiae deletion strains, locus YNR052C, strain pop2, hits give low values 0.998 | S. cerevisiae deletion strains, locus YOL006C, strain TOP1, hits give low values 1.04 | S. cerevisiae deletion strains, locus YOL012C, strain htz1 0.66 | S. cerevisiae deletion strains, locus YOL147C, strain pex11, hits give low values 0.979 | S. cerevisiae deletion strains, locus YOR001W, strain rrp6, hits give low values 0.994 | S. cerevisiae deletion strains, locus YOR061W, strain CKA2, hits give low values 1.02 | S. cerevisiae deletion strains, locus YOR069W, strain VPS5, hits give low values 1 | S. cerevisiae deletion strains, locus YOR070C, strain gyp1, hits give low values 1 | S. cerevisiae deletion strains, locus YOR080W, strain dia2, hits give low values 0.999 | S. cerevisiae deletion strains, locus YOR083W, strain WHI5 (second series), hits give low values 1.01 | S. cerevisiae deletion strains, locus YOR083W, strain WHI5, hits give low values 1 | S. cerevisiae deletion strains, locus YOR106W, strain vam3, hits give low values 1 | S. cerevisiae deletion strains, locus YOR136W, strain idh2, hits give low values 0.992 | S. cerevisiae deletion strains, locus YOR144C, strain elg1, hits give low values 0.977 | S. cerevisiae deletion strains, locus YOR184W, strain ser1, hits give low values 0.968 | S. cerevisiae deletion strains, locus YOR231W, strain MKK1, hits give low values 1.09 | S. cerevisiae deletion strains, locus YOR265W, strain rbl2, hits give low values 1.01 | S. cerevisiae deletion strains, locus YOR270C, strain vph1, hits give low values 0.987 | S. cerevisiae deletion strains, locus YOR290C, strain snf2, hits give low values 0.992 | S. cerevisiae deletion strains, locus YOR316C, strain cot1, hits give low values 0.998 | S. cerevisiae deletion strains, locus YPL051W, strain arl3, hits give low values 1 | S. cerevisiae deletion strains, locus YPL055C, strain LGE1, hits give low values 1 | S. cerevisiae deletion strains, locus YPL078C, strain atp4, hits give low values 0.999 | S. cerevisiae deletion strains, locus YPL106C, strain sse1, hits give low values 0.989 | S. cerevisiae deletion strains, locus YPL240C, strain hsp82, hits give low values 1.01 | S. cerevisiae deletion strains, locus YPL241C, strain CIN2, hits give low values 1.01 | S. cerevisiae deletion strains, locus YPL256C, strain CLN2, hits give low values 1.09 | S. cerevisiae deletion strains, locus YPR119W, strain clb2, hits give low values 0.99 | S. cerevisiae deletion strains, locus YPR141C, strain kar3, hits give low values 0.984 | S. cerevisiae deletion strains, locus YPR163C, strain tif3, hits give low values 0.99 | S. cerevisiae deletion strains, locus YPR167C, strain met16, hits give low values 0.994 | S. cerevisiae deletion strains, strain wtn01, hits give low values 0.993 | S. cerevisiae strains, strain wild type, hits give low values 1.01
